In the library only some 3.5% were active in any assay of this set; here they are far more common.
Bead autofluor = counter-screen for toxin protease inhibitors: compound fluorescence. compound autofluorescence counterscreen, microsphere flow cytometry; active compounds read high. fluorescence intensity (no concentration beside the values). hit rate 3.1% among 360,000. AID 624483; in the data active = fluorescence intensity above about 16000; inconclusive = no clear call, values can overlap the other calls
Anthrax LF inh2 = Bacillus anthracis LF protease inhibitors, primary screen, biochemical, multiplex microsphere, MLPCN library. Lethal factor (Bacillus anthracis), P15917. inhibition, % at 10 µM. hit rate 0.12% among 360,000. multiplex microsphere protease cleavage assay. AID 588501, 2011; note: plate controls were buffer without enzyme for full effect and enzyme alone for no effect
BoNT-F LC inh = BoNT/F light chain protease inhibitors, primary screen, biochemical, flow cytometry, MLPCN library | Botulinum neurotoxin type F light chain protease (Clostridium botulinum) | Multiplex microsphere protease cleavage assay | inhibition, % at 10 µM | hit rate 0.22% among 360,000 | AID 588497, 2011; in the data active = inhibition above about 35%, passing the limit was not always enough; inconclusive = no clear call, values can overlap the other calls; note: plate controls were buffer without enzyme for full effect and enzyme alone for no effect
BJeLR viability = MLPCN primary cell-based screen for lethality selective to Ras in HRASV12 cells. inhibition, % (concentration not given with the values). hit rate 0.17% among 300,000. BJeLR (HRASV12) viability, CellTiter-Glo ATP luminescence, 48 h. AID 1554, 2009; in the data active = inhibition above about 50%; inconclusive = no clear call, values can overlap the other calls
BoNT-A LC inh2 = BoNT/A light chain protease inhibitors, primary screen, biochemical, flow cytometry, MLPCN library. Botulinum neurotoxin type A light chain protease (Clostridium botulinum A str. ATCC 3502). multiplex microsphere protease substrate cleavage. inhibition, % at 10 µM. hit rate 0.17% among 360,000. AID 588499, 2011; note: plate controls were buffer without enzyme for full effect and enzyme alone for no effect
The depositor's hits bear a star. Cut-off read from the data, not from the text of the source, unless noted: active = inhibition above about 30%; inconclusive = no clear call, values can overlap the other calls; inactive = below that.

CC(=O)Nc1cccc(-c2csc(C(C)(NC(C)=O)c3ccccc3)n2)c1 (stereo not drawn) was read as Bead autofluor 2922, Anthrax LF inh2 3, BoNT-F LC inh -8 and BoNT-A LC inh2 0.
For S=C(NCc1ccco1)Nc1ccccc1Cl the results were Bead autofluor 3205, Anthrax LF inh2 -8, BoNT-F LC inh inconclusive, BJeLR viability -3 and BoNT-A LC inh2 2.
Screening COc1ccc(N2C(=O)NC(=O)/C(=C/c3cccc(OC(=O)c4cccs4)c3)C2=O)cc1Cl returned BJeLR viability -3.
Screening O=C(c1cnc2n(c1=O)CCS2)N(c1ccccc1)C1CCCCC1 returned Bead autofluor 3386, Anthrax LF inh2 -4, BoNT-F LC inh 2, BJeLR viability 15 and BoNT-A LC inh2 0.
For CC(=NNC(=S)N1CCN(C2CCCCCC2)CC1)c1ccccn1 the results were Bead autofluor 4342, Anthrax LF inh2 92*, BoNT-F LC inh 74* and BoNT-A LC inh2 82*.
For O=C(Nc1ccc(OCc2ccccc2)cc1)c1cccs1 the results were Bead autofluor 2901, Anthrax LF inh2 4, BoNT-F LC inh inconclusive, BJeLR viability -1 and BoNT-A LC inh2 2.
Screening Cc1ccc(C(=O)Nc2nc(=O)n(C)s2)cc1 returned Bead autofluor 22548*, Anthrax LF inh2 -2, BoNT-F LC inh 0, BJeLR viability 3 and BoNT-A LC inh2 inconclusive.
Screening CCCOc1ccc(/C=C/C(=O)Nc2ccc([N+](=O)[O-])cc2C)cc1OC returned Bead autofluor 22086*, Anthrax LF inh2 2, BoNT-F LC inh 0, BJeLR viability -8 and BoNT-A LC inh2 inconclusive.
For COc1ccc(CCNC(=O)c2ccc3c(c2)NC(=O)CS3)cc1OC the results were Bead autofluor 5125, Anthrax LF inh2 3, BoNT-F LC inh -5, BJeLR viability 3 and BoNT-A LC inh2 -1.
Screening Cc1sc(NC(=O)c2ccco2)c(CN2CCN(c3ccccc3)CC2)c1C returned Bead autofluor 20298*, Anthrax LF inh2 -5, BoNT-F LC inh -3, BJeLR viability -3 and BoNT-A LC inh2 0.
`CC(Oc1ccccc1)c1ccnc2nc(/N=C/N(C)C)nn12` (stereo not drawn) gave Bead autofluor 21790*, Anthrax LF inh2 -2, BoNT-F LC inh 6, BJeLR viability 9 and BoNT-A LC inh2 inconclusive.
COc1ccc(C)cc1S(=O)(=O)N1CCCC(C(=O)N2CCOCC2)C1 (stereo not drawn) was read as Bead autofluor 7881, Anthrax LF inh2 0, BoNT-F LC inh -21, BJeLR viability 3 and BoNT-A LC inh2 -10.
For Cc1csc(SCc2nnc(-c3ccc(Cl)cc3)o2)n1 the results were Bead autofluor 3170, Anthrax LF inh2 -3, BoNT-F LC inh 2, BJeLR viability -9 and BoNT-A LC inh2 1.
`CCC(C)C(NC(=O)C(Cc1ccc(O)cc1)NC(=O)OCc1ccccc1)C(=O)OC` (stereo not drawn) gave Bead autofluor 5604, Anthrax LF inh2 -2, BoNT-F LC inh -1 and BoNT-A LC inh2 -1.
Screening CCOc1ccc(NC(=O)CSc2nnc(C3CC3)n2N)cc1 returned Bead autofluor 23438*, Anthrax LF inh2 0, BoNT-F LC inh 2, BJeLR viability 3 and BoNT-A LC inh2 0.
For O=C(O)c1ccccc1C(=O)Nc1ccccn1 the results were Bead autofluor 23171*, Anthrax LF inh2 -2, BoNT-F LC inh 1, BJeLR viability -10 and BoNT-A LC inh2 1.
Screening Cc1cc2c3c(c1)C1(SCC(=O)N1c1ccc(F)cc1)C(=O)N3C(C)(C)CC2C (stereo not drawn) returned Bead autofluor 18092*, Anthrax LF inh2 -4, BoNT-F LC inh -10, BJeLR viability -5 and BoNT-A LC inh2 -8.
`CCn1cc(C(=O)O)c(=O)c2cc(OC)ccc21` gave Bead autofluor 19754*, Anthrax LF inh2 -13, BoNT-F LC inh -51, BJeLR viability 0 and BoNT-A LC inh2 -14.
Screening CCn1c(SCC#N)nc2c(c1=O)C1(CCCC1)Cc1ccccc1-2 returned Bead autofluor 24128*, Anthrax LF inh2 0, BoNT-F LC inh -7 and BoNT-A LC inh2 -2.
Screening Cc1cccc(N(C)S(=O)(=O)c2nnc(NC(=O)c3ccco3)s2)c1 returned Bead autofluor 5654, Anthrax LF inh2 -2, BoNT-F LC inh -4, BJeLR viability -1 and BoNT-A LC inh2 0.
Screening O=C(N/N=C/c1ccc2c(c1)OCO2)C(=O)Nc1ccc2ccccc2c1 returned BJeLR viability -5.
For Cc1ccc(C(=O)NCc2ccco2)cc1S(=O)(=O)Nc1cccc(Cl)c1 the results were Bead autofluor 21942*, Anthrax LF inh2 -1, BoNT-F LC inh 2, BJeLR viability 2 and BoNT-A LC inh2 inconclusive.
`Cn1c(=O)oc2cc(S(=O)(=O)NCCC(=O)N3CCc4ccccc43)ccc21` gave Bead autofluor 21642*, Anthrax LF inh2 -2, BoNT-F LC inh 6, BJeLR viability 9 and BoNT-A LC inh2 inconclusive.
For COC(=O)c1ccc(NC(=O)CSc2nc3ccccc3c(=O)[nH]2)cc1 the results were Bead autofluor 20547*, Anthrax LF inh2 -1, BoNT-F LC inh 0, BJeLR viability 3 and BoNT-A LC inh2 0.
Screening COC(=O)c1cc(NC2c3ncccc3C(=O)N2Cc2ccccc2)cc(C(=O)OC)c1 (stereo not drawn) returned Bead autofluor 16375*, Anthrax LF inh2 2, BoNT-F LC inh -2, BJeLR viability -3 and BoNT-A LC inh2 1.
Screening CC1(C)CC(=O)C2=C(C1)N(Cc1cccnc1)C(=O)C2(NC(=O)c1cccnc1)C(F)(F)F (stereo not drawn) returned Bead autofluor 9303, Anthrax LF inh2 2, BoNT-F LC inh 0, BJeLR viability -3 and BoNT-A LC inh2 0.
For COc1cccc(CCN2C(=O)CCC3=C2CCC3=O)c1 the results were Bead autofluor 6352, Anthrax LF inh2 2, BoNT-F LC inh -3 and BoNT-A LC inh2 0.
Cc1cccc(-n2ncc3c(NCc4ccccn4)ncnc32)c1 was read as Bead autofluor 2777, Anthrax LF inh2 -2, BoNT-F LC inh 2, BJeLR viability -2 and BoNT-A LC inh2 0.
`C[C@@H]1CCCCO[C@@H](CN(C)Cc2ccc(C(F)(F)F)cc2)[C@@H](C)CN([C@H](C)CO)C(=O)c2cc(N(C)C)ccc2O1` gave Bead autofluor 3511, Anthrax LF inh2 -1, BoNT-F LC inh -8 and BoNT-A LC inh2 -1.
Screening COc1ccc(-c2sc3ccccc3c2-c2ccc(OC)cc2F)cc1 returned Bead autofluor 5544, Anthrax LF inh2 -1, BoNT-F LC inh -1 and BoNT-A LC inh2 0.
Screening Cc1ccc2cccc(NS(=O)(=O)c3ccccc3)c2n1 returned BJeLR viability 69*.

From PubChem
